Data on 14 compounds can be found in PubChem BioAssay.

Structures are written as SMILES. Calls of active or inactive are those of the source.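 How the source made its calls, unless noted: active means inhibition at or above 50% at 10 µM; inactive means inhibition below 50%.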

Assay [1] can be described thus: inhibitors of TNFa-induced NFkB p65 translocation, primary screen, imaging, HUVEC, MLSMR starter and 10KST1 sets (AID 438;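 active means inhibition above 20% together with a positive visual image hit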;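 further: compound added about 3h40 before a 20 min TNFalpha stimulation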;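 on inhibition: signal is the nuclear over cytoplasmic p65 intensity ratio per well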). The settings on record: HUVEC TNFa-induced p65 nuclear translocation; cell count: measured here: nuclei count (cytotoxicity indicator), at 2.08 µM; inhibition: at 2 µM, stronger effect = higher value, 0% TNFa-plus-vehicle, 100% no-TNFa wells.
The nature of assay [2]: inhibitors of mutant huntingtin aggregation, primary screen, imaging, exon1htt(103Q)mCFP cells, high-content imaging (AID 483;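 active means visual image review flags a hit and inhibition of aggregation exceeds 20%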;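 further: compound exposure lasted 3 days before fixation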;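 on nuclei count: percent of the per-plate median nuclei count of sample wells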). The settings on record: exon1htt(103Q)mCFP cell line, aggregate imaging, at 2 µM; inhibition of aggregation: stronger effect = higher value; nuclei count: measured here: cell count, toxicity.
Assay [3] can be described thus: inhibitors of E-selectin induction by TNFa, primary screen, imaging, HUVEC, immunofluorescence, MLSMR starter and 10KST1 sets (AID 487;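 active means visually confirmed hit in the image check and inhibition above 20%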;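 on inhibition: signal is fraction of cell area covered by stained E-selectin grains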;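 on nuclei count: 100% = median nuclei count of all wells on the same plate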). The settings on record: HUVEC TNFalpha-induced E-selectin immunofluorescence imaging, at 2 µM; inhibition: stronger effect = higher value; nuclei count: measured here: cell number, toxicity.
For assay [4], the target named is Voltage-gated potassium channel subunit beta-2 (Rattus norvegicus) (UniProt P62483). Description: KvBeta enzyme negative modulators, primary screen, biochemical, NADPH fluorescence (AID 622;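 active means fluorescence slope higher than the sample average by over 3 SD, cut at about -0.22 in these data, passing the limit was not always enough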;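 further: slope of raw intensity against log time taken from 70 to 1610 s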). The conditions noted are these: recombinant KvBeta, 4-cyanobenzaldehyde reduction, at 10 µM, stronger effect = higher value.
Chain of Voltage-gated potassium channel subunit beta-2 (Rattus norvegicus) (P62483 whole entry, looked up): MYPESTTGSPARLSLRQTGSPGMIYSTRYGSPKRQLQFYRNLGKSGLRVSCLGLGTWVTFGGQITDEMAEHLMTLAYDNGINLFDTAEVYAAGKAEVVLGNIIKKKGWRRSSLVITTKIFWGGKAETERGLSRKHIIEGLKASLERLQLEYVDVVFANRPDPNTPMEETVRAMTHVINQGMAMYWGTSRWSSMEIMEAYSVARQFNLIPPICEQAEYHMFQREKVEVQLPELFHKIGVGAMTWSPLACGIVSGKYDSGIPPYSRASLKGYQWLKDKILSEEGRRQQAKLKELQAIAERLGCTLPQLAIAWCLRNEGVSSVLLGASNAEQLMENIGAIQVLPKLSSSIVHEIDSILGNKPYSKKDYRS
The target is the same in assay [5]. Description: KvBeta positive modulators, primary screen, biochemical, NADPH fluorescence (AID 623;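 active means NADPH fluorescence slope more negative than the mean of all samples by about 3 SD, 99.7% confidence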;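 further: fluorescence intensity change per second fitted from 20 to 320 s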). The conditions noted are these: Recombinant KvBeta, NADPH fluorescence decrease slope, 10 min; at 10 µM; stronger effect = lower value.
Assay [6] addresses Alpha-2C adrenergic receptor (Homo sapiens) (UniProt P18825). Description: modulators of alpha2C/GIRK thallium flux, primary screen, cell-based, HEK293 alpha2C/GIRK1/2 (AID 624;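 active means fluorescence slope after compound addition differing from the mean of all screened samples at 99.7% confidence, in either direction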;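 further: slope of fluorescence ratio to pre-addition baseline per second over 15 to 24 s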). The settings on record: thallium flux BTC fluorescence, at 10 µM, actives lie on both sides.
Assay [7] can be described thus: inhibitors of Sendai virus-induced IRF3 signaling, primary screen, TLR/RLR signaling modifier project, cell-based, Sendai virus stimulus, luciferase, 10K MLSCN set (AID 602276).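 Further: firefly luciferase from ISG56 promoter only with Renilla not read in this screen; 0% = Sendai virus plus DMSO and 100% = medium plus DMSO without virus.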 The settings on record: HEK293 RL24 IRF3 luciferase reporter, at 10 µM, stronger effect = higher value. (In general: Reporter assays use an easily measured gene product as a stand-in for the process of interest.)

Assay [8] can be described thus: inhibitors of poly I:C-induced TLR3 signaling, primary screen, cell-based, poly I:C stimulus, luciferase, 10K MLSCN set (AID 602277;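 active means inhibition of the reporter signal at or above 50%; inactive means inhibition below 50%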). The conditions noted are these: HEK293-TLR3 RL24 IRF3 luciferase reporter, at 10 µM, stronger effect = higher value.

Chain of Alpha-2C adrenergic receptor (Homo sapiens) (P18825 whole entry, looked up): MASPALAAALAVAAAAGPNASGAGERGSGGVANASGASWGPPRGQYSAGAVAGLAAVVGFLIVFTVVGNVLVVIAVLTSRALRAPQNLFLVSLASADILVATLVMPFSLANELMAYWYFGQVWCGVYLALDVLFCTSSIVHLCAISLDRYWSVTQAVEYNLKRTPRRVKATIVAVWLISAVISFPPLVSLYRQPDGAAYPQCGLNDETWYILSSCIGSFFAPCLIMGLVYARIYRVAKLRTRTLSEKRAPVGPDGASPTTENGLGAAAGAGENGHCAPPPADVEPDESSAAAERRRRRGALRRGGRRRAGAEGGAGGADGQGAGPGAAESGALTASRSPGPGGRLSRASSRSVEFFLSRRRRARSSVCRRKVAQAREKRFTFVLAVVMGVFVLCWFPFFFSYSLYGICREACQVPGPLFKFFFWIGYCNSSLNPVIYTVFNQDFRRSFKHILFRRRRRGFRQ

Usually inhibition stands for the drop in the measured response relative to a control, in per cent. On to `CC1Cc2ccccc2N1Cc1cc(=O)n2ccsc2n1` (centres undefined), for which, in assay [1], the cell count stood at 453. Besides, the inhibition in assay [1] was -5.7% (inactive); in assay [3] it was -157% (inactive); in assay [7] it was 1.61% (inactive); in assay [8], 20.7% (inactive). Moreover, the inhibition of aggregation in assay [2] is -2.2% (inactive). Also, the results for the nuclei count in assay [2] and in assay [3] were 96.8% and 121%, respectively. The fluorescence slope in assay [4] was -0.581 (inactive). The NADPH fluorescence slope in assay [5] is -2e-05 (inactive). Moreover, in assay [6], the slope was 0.00674 (inactive).
For `COc1ccc(-c2nc(C)c(C(C)=O)n2O)cc1OC`, the cell count in assay [1] is 385. For the same compound, the inhibition was 2.7% (inactive) in assay [1], -127% (inactive) in assay [3], -2.76% (inactive) in assay [7] and 10.1% (inactive) in assay [8]. Moreover, the inhibition of aggregation in assay [2] is 3.6% (inactive). Further, the nuclei count in assay [2] came to 102%; in assay [3] it was 106%. The fluorescence slope in assay [4] was -0.355 (inactive). Further, the NADPH fluorescence slope in assay [5] is -2.6e-05 (inactive). Also, the slope in assay [6] is 0.00569 (inactive).
With `CCN1CCN(CCCNC(=O)c2cc3sccc3n2CC)CC1`, the cell count in assay [1] stood at 605. Besides, the inhibition was 11% (inactive) in assay [1], 37.9% (inactive) in assay [3], -14.9% (inactive) in assay [7] and 15.5% (inactive) in assay [8]. Besides, the inhibition of aggregation in assay [2] was -0.9% (inactive). Besides, the figures for the nuclei count in assay [2] and in assay [3] were 105% and 108%, respectively. The fluorescence slope in assay [4] is -0.586 (inactive). Further, the NADPH fluorescence slope in assay [5] is -3.5e-05 (inactive). Further, the slope in assay [6] was 0.00699 (inactive).
Consider `O=C(C1=C(O)C(=O)N(Cc2ccccc2)C1c1ccncc1)c1ccco1` (centres undefined), for which, in assay [1], the cell count is 382. Moreover, the inhibition is 8.3% (inactive) in assay [1], -216% (inactive) in assay [3], -5.31% (inactive) in assay [7] and 2.12% (inactive) in assay [8]. Besides, the inhibition of aggregation in assay [2] was -3.4% (inactive). For the same compound, the nuclei count is 116% in assay [2] and 143% in assay [3]. The fluorescence slope in assay [4] was -0.192 (inactive). In addition, the NADPH fluorescence slope in assay [5] is 2.5e-06 (inactive). Also, the slope in assay [6] was 0.0062 (inactive).
`CCOC(=O)c1c(C)n(C)c2c(C)cc(O)c(OC(C)=O)c12`: the cell count in assay [1] came out at 292. Also, the inhibition in assay [1] was -5% (inactive); in assay [3] it was -12.4% (inactive); in assay [7], 4.23% (inactive); in assay [8] it was -2.25% (inactive). In assay [2], the inhibition of aggregation was -6.8% (inactive). For the same compound, the nuclei count stood at 96.7% in assay [2] and 109% in assay [3]. For the same compound, the fluorescence slope in assay [4] was -0.467 (inactive). Further, in assay [5], the NADPH fluorescence slope was -7.1e-06 (inactive). Besides, the slope in assay [6] was 0.00417 (inactive).
For the compound `CCOC(=O)c1[nH]c(C)c(C(=O)Nc2ccccc2C)c1C`, in assay [1], the cell count amounted to 619. Besides, the inhibition was 12.1% (inactive) in assay [1], -15.2% (inactive) in assay [3], 27.7% (inactive) in assay [7] and 11.1% (inactive) in assay [8]. In addition, the inhibition of aggregation in assay [2] was -101% (inactive). In addition, the figures for the nuclei count in assay [2] and in assay [3] were 7.1% and 94.8%, respectively. The fluorescence slope in assay [4] is -0.603 (inactive). The NADPH fluorescence slope in assay [5] is -5.4e-05 (inactive). The slope in assay [6] was 0.00703 (inactive).
Consider `COc1ccc(S(=O)(=O)N(CCN2CCOCC2)Cc2cc(OC)ccc2OC)cc1`, for which the cell count in assay [1] turned out to be 426. For the same compound, the inhibition is 8.5% (inactive) in assay [1], -100% (inactive) in assay [3], 17.2% (inactive) in assay [7] and 33.5% (inactive) in assay [8]. In addition, the inhibition of aggregation in assay [2] is -25.8% (inactive). Moreover, the figures for the nuclei count in assay [2] and in assay [3] were 102% and 113%, respectively. Besides, the fluorescence slope in assay [4] is -0.582 (inactive). Moreover, in assay [5], the NADPH fluorescence slope was -1.5e-06 (inactive). The slope in assay [6] is 0.00508 (inactive).
Consider `COc1ccc(CCNC(=O)c2cnn3ccccc23)c(OC)c1OC`, for which the cell count in assay [1] was found to be 779. For the same compound, the inhibition in assay [1] was -4.5% (inactive); in assay [3], -59.3% (inactive); in assay [7] it was 1.42% (inactive); in assay [8] it was -10.8% (inactive). The inhibition of aggregation in assay [2] was -37.7% (inactive). Besides, the results for the nuclei count in assay [2] and in assay [3] were 108% and 115%, respectively. The fluorescence slope in assay [4] is -0.558 (inactive). The NADPH fluorescence slope in assay [5] is -4.4e-06 (inactive). Also, the slope in assay [6] is 0.00687 (inactive).
As for `CCC(=O)N/C(N)=N/c1nc(C)c2cc(OC)ccc2n1`, the cell count in assay [1] was determined as 730. For the same compound, the inhibition in assay [1] is 10.7% (inactive); in assay [3] it was 9.1% (inactive); in assay [7] it was -62.4% (inactive); in assay [8], -122% (inactive). In assay [2], the inhibition of aggregation is -24.4% (inactive). The values for the nuclei count in assay [2] and in assay [3] were 95.9% and 92.1%, respectively. Besides, in assay [4], the fluorescence slope is -0.378 (inactive). Further, in assay [5], the NADPH fluorescence slope was -1.1e-05 (inactive). Further, the slope in assay [6] was 0.00511 (inactive).
`Cc1ccc(OC(=O)CCC(=O)OCCCC(F)(F)C(F)(F)F)cc1`: the cell count in assay [1] was 403. Also, the inhibition was -3% (inactive) in assay [1], 4.5% (inactive) in assay [3], 3.53% (inactive) in assay [7] and 21.1% (inactive) in assay [8]. Besides, the inhibition of aggregation in assay [2] was 4.9% (inactive). Besides, the nuclei count was found to be 103% in assay [2] and 92.5% in assay [3]. The fluorescence slope in assay [4] is -0.382 (inactive). For the same compound, the NADPH fluorescence slope in assay [5] is -5.9e-05 (inactive). In addition, the slope in assay [6] is 0.00733 (inactive).
Consider `O=C(CC(CC(=O)c1ccccc1)C(=O)O)c1ccccc1`, for which the cell count in assay [1] worked out at 393. Moreover, the inhibition is 8.7% (inactive) in assay [1], -52.5% (inactive) in assay [3], -0.637% (inactive) in assay [7] and -0.177% (inactive) in assay [8]. The inhibition of aggregation in assay [2] is -4.6% (inactive). In addition, the results for the nuclei count in assay [2] and in assay [3] were 91.9% and 109%, respectively. Also, the fluorescence slope in assay [4] is -0.525 (inactive). Moreover, the NADPH fluorescence slope in assay [5] was -3.8e-05 (inactive). In addition, the slope in assay [6] was 0.0059 (inactive).
Take `COc1cc2c(cc1OC)C(c1ccccc1O)N(C1CC(=O)N(c3ccccc3)C1=O)CC2` (centres undefined): in assay [1], the cell count turned out to be 409. In addition, the inhibition in assay [1] was -0.5% (inactive); in assay [3], -27.1% (inactive); in assay [7], 15.9% (inactive); in assay [8] it was 28.7% (inactive). Besides, the inhibition of aggregation in assay [2] was -10.4% (inactive). For the same compound, the values for the nuclei count in assay [2] and in assay [3] were 105% and 123%, respectively. The fluorescence slope in assay [4] is -0.411 (inactive). The NADPH fluorescence slope in assay [5] is -8.8e-05 (inactive). Also, the slope in assay [6] was 0.00648 (inactive).
For `COc1ccc(CC(=O)OCn2nnc3ccccc3c2=O)cc1`, in assay [1], the cell count was 423. The inhibition in assay [1] was -7% (inactive); in assay [3] it was -7.5% (inactive); in assay [7], 12% (inactive); in assay [8] it was 16.4% (inactive). Further, the inhibition of aggregation in assay [2] was -25.9% (inactive). Moreover, the values for the nuclei count in assay [2] and in assay [3] were 120% and 115%, respectively. Moreover, the fluorescence slope in assay [4] is -0.416 (inactive). In addition, the NADPH fluorescence slope in assay [5] is -4.2e-05 (inactive). In addition, the slope in assay [6] was 0.00601 (inactive).
Consider `Cc1cc(C)cc(Nc2ncc3c(n2)CC(c2ccco2)CC3=O)c1` (centres undefined), for which, in assay [1], the cell count came to 465. Besides, the inhibition in assay [1] was -18.3% (inactive); in assay [3] it was -88% (inactive); in assay [7], 14.2% (inactive); in assay [8], -2.34% (inactive). For the same compound, in assay [2], the inhibition of aggregation is -14.3% (inactive). Moreover, the nuclei count was 106% in assay [2] and 114% in assay [3]. In addition, the fluorescence slope in assay [4] is -0.385 (inactive). Besides, the NADPH fluorescence slope in assay [5] was -3e-05 (inactive). Besides, the slope in assay [6] was 0.00418 (inactive).
